# Laboratory results as given in PubChem BioAssay (NCATS).
# A number with no mark means an inactive call. Inconclusive results are not listed. A call without a number means that no potency is given here. Calls of active or inactive are those of the source. Calls follow the shape of the dose curve; as a rule, active = well fitted curve in the direction sought with a large enough effect; inconclusive = small, poorly fitted or top-dose-only effect, or another doubt; inactive = no such curve, though single readings can be large; an effect the other way counts as inactive or inconclusive.
# Legend:
# [1] = biological target: Rap guanine nucleotide exchange factor 4 (Homo sapiens) (UniProt Q8WZA2); assay: Confirmatory qHTS for antagonist of cAMP-regulated guanine nucleotide exchange factor 4 (EPAC2) (AID 1645885); also: nearly all actives have a fitted effect of over 25% in size; also: potency is read from the fitted curve at half-maximal effect
# [2] = NCATS anti-infectives library activity on HEK293 viability as a counter-qHTS vs the C. elegans viability qHTS (AID 1745854);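 also: HEK293 cells exposed to compounds for 24 hr before the viability read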
# How it was run: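 HEK293 cells (1,500/well) exposed 24 hr at 37C to 1:5 titrations, up to 41.7 uM final; counter-screen to a C. elegans viability qHTS. Viability by CellTiter-Glo luminescence after 10 min at room temperature; digitonin as control.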
# [3] = Viability counterscreen for antagonist of constitutive androstane receptor (CAR) against the NCATS DSHEA and TCM libraries (AID 1794837);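 also: compound exposure lasted 24 h before viability reading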
# How it was run: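 Fluorescence from CellTiter-Fluor reports live-cell protease activity in HepG2-CYP2B6-hCAR cells treated for 24 h with substances alongside 48 uM CITCO.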
# [4] = Viability counterscreen for agonist of constitutive androstane receptor (CAR) against the NCATS DSHEA and TCM libraries (AID 1794838);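 also: cells exposed to compound for 24 h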
# How it was run: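 In agonist mode, PK11195 is added at 0.75 uM final to HepG2-CYP2B6-hCAR cells dosed with test substances. Cultures incubate 24 h at 37C before a protease-based fluorogenic viability readout.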
# [5] = biological target: Nuclear receptor subfamily 1 group I member 3 (Homo sapiens) (UniProt Q14994); assay: Primary qHTS for agonist of constitutive androstane receptor (CAR) against the NCATS DSHEA and TCM libraries (AID 1794839);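 also: HepG2 cells expressing human CAR with a CYP2B6 reporter plus PK11195 antagonist; luciferase reporter luminescence read with ONE-Glo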
# How it was run: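 Cells stably carrying hCAR and a CYP2B6 reporter (HepG2 background) are seeded and allowed 5 h to adhere. Substances at multiple concentrations are added alongside 0.75 µM PK11195, and luciferase signal is measured after 24 h.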
# [6] = HepG2 viability counterscreen (readout 2: ATP content) against the NCATS DSHEA and TCM libraries (AID 1794840);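 also: HepG2 cells exposed to substances for about 24 h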
# How it was run: (§1)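 Cytotoxicity was assessed in HepG2 cells plated at 1,000 cells/well and exposed for about 24 hours to a concentration series. Protease activity and ATP content were measured sequentially in each well.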
# [7] = HepG2 viability counterscreen (readout 1: protease activity) against the NCATS DSHEA and TCM libraries (AID 1794841);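 also: cells exposed to compounds for about 24 h before the protease read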
# How it was run: as §1
# Chain of Nuclear receptor subfamily 1 group I member 3 (Homo sapiens) (Q14994 whole entry, looked up): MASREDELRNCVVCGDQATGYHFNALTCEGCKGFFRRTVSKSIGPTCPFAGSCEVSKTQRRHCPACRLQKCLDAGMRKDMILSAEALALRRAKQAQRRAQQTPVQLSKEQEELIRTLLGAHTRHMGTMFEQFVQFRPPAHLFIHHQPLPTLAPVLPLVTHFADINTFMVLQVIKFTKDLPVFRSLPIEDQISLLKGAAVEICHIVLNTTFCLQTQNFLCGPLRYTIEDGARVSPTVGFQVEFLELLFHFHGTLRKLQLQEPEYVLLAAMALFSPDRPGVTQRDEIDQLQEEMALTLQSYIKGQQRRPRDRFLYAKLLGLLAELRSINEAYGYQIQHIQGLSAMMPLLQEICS
# Chain of Rap guanine nucleotide exchange factor 4 (Homo sapiens) (Q8WZA2 whole entry, looked up): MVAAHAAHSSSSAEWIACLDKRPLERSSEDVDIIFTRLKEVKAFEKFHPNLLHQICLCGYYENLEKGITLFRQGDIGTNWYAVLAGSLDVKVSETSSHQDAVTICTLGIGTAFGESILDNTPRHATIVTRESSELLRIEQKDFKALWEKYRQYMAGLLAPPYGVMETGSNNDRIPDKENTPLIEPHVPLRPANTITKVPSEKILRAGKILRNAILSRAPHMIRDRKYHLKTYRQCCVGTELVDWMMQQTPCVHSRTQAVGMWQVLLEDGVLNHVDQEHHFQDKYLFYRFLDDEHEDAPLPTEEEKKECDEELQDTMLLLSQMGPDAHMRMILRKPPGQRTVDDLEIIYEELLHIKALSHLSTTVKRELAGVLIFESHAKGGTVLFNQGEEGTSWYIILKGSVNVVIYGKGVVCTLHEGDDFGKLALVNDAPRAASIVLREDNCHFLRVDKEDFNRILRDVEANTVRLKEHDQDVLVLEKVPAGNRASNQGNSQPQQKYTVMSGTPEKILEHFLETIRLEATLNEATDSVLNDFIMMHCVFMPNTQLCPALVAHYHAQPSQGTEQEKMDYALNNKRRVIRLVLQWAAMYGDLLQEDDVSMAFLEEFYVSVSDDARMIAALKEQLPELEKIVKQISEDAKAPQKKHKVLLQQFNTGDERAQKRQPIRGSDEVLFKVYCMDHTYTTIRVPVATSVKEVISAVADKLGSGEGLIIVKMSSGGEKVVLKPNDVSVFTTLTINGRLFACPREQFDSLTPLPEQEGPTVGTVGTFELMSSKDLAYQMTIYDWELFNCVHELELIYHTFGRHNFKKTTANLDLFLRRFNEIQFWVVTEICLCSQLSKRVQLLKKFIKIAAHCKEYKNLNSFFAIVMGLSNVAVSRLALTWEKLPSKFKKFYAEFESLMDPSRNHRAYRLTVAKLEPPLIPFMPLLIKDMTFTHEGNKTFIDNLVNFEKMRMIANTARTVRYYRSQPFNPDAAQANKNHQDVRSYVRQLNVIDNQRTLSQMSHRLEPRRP
structure (smiles),measurement,setting,value
C=CC(C)(O)CC/C=C(\C)CCC=C(C)C (configuration not stated),Potency,[1],44.1 µM (active)
NCCCC[C@H](N)C(=O)O,"activity change, negative = cytotoxicity",[2],-19.5% [at 0.334 µM]
COc1ccc2c(c1)N(C[C@H](C)CN(C)C)c1ccccc1S2,Potency,[1],inactive
CCCCCCCCCCCC(=O)OCC(O)CO (configuration not stated),outcome,[3],inactive
same,outcome,[4],inactive
same,Potency,[5],inactive
same,outcome,[6],inactive
same,outcome,[7],inactive
CC(C)c1nc(N(C)S(C)(=O)=O)nc(-c2ccc(F)cc2)c1/C=C/C(O)CC(O)CC(=O)O (configuration not stated),outcome,[2],inactive
O=C(NNCS(=O)(=O)O)c1ccncc1,Potency,[1],inactive
CC(=O)N[C@@H]([C@@H](O)[C@H](O)[C@H](O)CO)[C@@H](O)CC(=O)C(=O)O,outcome,[2],inactive
CCCC(CCC)C(=O)OC1C[C@H]2CC[C@@H](C1)[N+]2(C)C (some centres not stated),outcome,[2],inactive
CC/C=C\C/C=C\C/C=C\C/C=C\C/C=C\C/C=C\CCC(=O)O,outcome,[3],inactive
same,outcome,[4],inactive
same,Potency,[5],inactive
same,outcome,[6],inactive
same,outcome,[7],inactive
Nc1nccs1,outcome,[2],inactive
O=C(Nc1ccc(O)cc1)c1ccccc1O,outcome,[2],inactive
Nc1ncnc2c1ncn2[C@H]1CC[C@@H](CO)O1,outcome,[2],inactive
CC(C)=CCC/C(C)=C/C=C/C(C)=C/C=C/C(C)=C/C=C/C=C(C)/C=C/C=C(C)/C=C/C=C(\C)CCC=C(C)C,outcome,[2],inactive
same,outcome,[3],inactive
same,outcome,[4],inactive
same,Potency,[5],inactive
same,outcome,[6],inactive
same,outcome,[7],inactive
CCN(CC)C(=S)S,outcome,[2],inactive
Cc1c(O)c(=O)ccn1C,outcome,[2],inactive
CC/C=C\C/C=C\C/C=C\C/C=C\C/C=C\CCCC(=O)O,outcome,[3],inactive
same,outcome,[4],inactive
same,outcome,[6],inactive
same,outcome,[7],inactive
NC(=O)Oc1ccc(Cc2ccccc2)cc1,Potency,[1],inactive
C=C1CC[C@H](O)CC1=C/C=C1\CCC[C@]2(C)[C@@H]([C@H](C)/C=C/[C@H](C)C(C)C)CC[C@@H]12,outcome,[3],inactive
same,outcome,[4],inactive
same,Potency,[5],inactive
same,outcome,[6],inactive
same,outcome,[7],inactive
CC(C)=CCC/C(C)=C/CC/C(C)=C/CC/C(C)=C/CC1=C(C)C(=O)c2ccccc2C1=O,outcome,[3],inactive
same,outcome,[4],inactive
same,Potency,[5],inactive
same,outcome,[6],inactive
same,outcome,[7],inactive
C=C1CC[C@H](O)C/C1=C\C=C1/CCC[C@]2(C)[C@@H]([C@H](C)CCCC(C)C)CC[C@@H]12,outcome,[3],inactive
same,outcome,[4],inactive
same,outcome,[6],inactive
same,outcome,[7],inactive
